Experimental findings from PubChem BioAssay (NCI) are described below.

This is part of a sample that, as a whole, favours compounds with a hit. Of some 79,000 tested, about 15% had one in any assay. Unmarked numbers belong to inactive results. The source made the active and inactive calls. Rule as the data show it: active = growth inhibition above about 70%; inactive = the rest.

A short description of the assay: NCI Yeast Anticancer Drug Screen. Data for the sgs1 mgt1 strain (AID 161).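 Also: 0% = growth of cultures given vehicle only.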 Conditions: S. cerevisiae sgs1 mgt1 strain, at 5.0 µM (retest, dose inferred, filed as 0.5), active compounds read high. Summed up:
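This yeast growth screen uses a strain with defined DNA-repair lesions; compound-treated growth is compared with vehicle-treated growth.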
`COc1ccc(N=N/N=c2\sc3cc(Cl)ccc3n2C)cc1`: the growth inhibition is 21%.
Turning to `O=c1ccc2nc3ccccc3ccc-2c1`, the growth inhibition was -61%.
Turning to `CC(=O)Nc1ccc(O)c(=O)cc1`, the growth inhibition was 27%.
The figure for `CC(=O)Oc1c([N+](=O)[O-])cc(-c2ccccc2)cc1[N+](=O)[O-]` is 21%; for `Cc1cc(O)c(C)c(C)c1N=Nc1ccccc1` it is -68%.
Consider `CCCCCCCC/C=C\CCCCCCCC(=O)O` (tested in a mixture with another compound), for which the growth inhibition is 3%.
For `O=S(=O)(Nc1ccc(Cl)cc1)c1ccccc1`, the growth inhibition is 1%.
Then `COC(=O)[C@@]12OC[C@]34[C@H]([C@@H](O)[C@@H]1O)[C@@]1(C)CC(=O)C(O)=C(C)[C@@H]1C[C@H]3OC(=O)[C@H](OC(=O)C(Cc1ccccc1)NC(=O)OC(C)(C)C)[C@@H]24` (stereo not given in full), with 27%; and `CSC(=S)n1nc(-c2cccs2)c(N=Nc2ccc(Cl)cc2)c1C(F)(F)F`, with 20%; and `CCN1C2=NCCN2S(=O)(=O)c2ccccc21`, with 8%.
Consider `CCCc1cc(-c2ccc(O)c(CCC)c2)ccc1O`, for which the growth inhibition was 90% (active).
For the compound `O=[N+]([O-])c1ccc(-c2cccc(Cl)c2)c([N+](=O)[O-])c1`, the growth inhibition is 13%.
As to `COC(=O)Oc1nn(C(=O)OC)c(=O)c2ccccc12`, the growth inhibition is -17%.
For `Cc1n(CC(C)C)c2c([n+]1CC(=O)c1ccc([N+](=O)[O-])cc1)C(=O)c1ccccc1C2=O`, the growth inhibition is 44%.
As to `O=C(c1ccccc1)C1C(c2ccccc2)OP(c2ccccc2)(c2ccccc2)(c2ccccc2)C1c1ccccc1` (stereo not given), the growth inhibition is 83% (active).
The figure for `Cc1nc2c(cnn2-c2ccccc2)c(=O)o1` is -57%; for `CCOC(=O)C(=O)Nc1nc2c(s1)C(=O)c1ccccc1C2=O` it is 14%; for `O=C(CCl)OCC(=O)c1ccc(-c2ccccc2)cc1` it is 10%.
Take `ICCCCCCCCCC[n+]1ccc2ccccc2c1`: the growth inhibition was 52%.
For `CCC(C)OC(=O)Nc1cccc(Cl)c1` (stereo not given), the growth inhibition is 4%.
Turning to `COc1ccccc1CN1CCCN(Cc2ccccc2OC)C1c1ccccc1F`, the growth inhibition was 4%.
Regarding `ON=C(CC(O)(C(F)(F)Cl)C(F)(F)Cl)CC(O)(C(F)(F)Cl)C(F)(F)Cl`, the growth inhibition was 37%.
For the compound `COC(=O)Cn1/c(=N\N=C(/C)c2ccc(C)cc2)sc2ccccc21`, the growth inhibition was -10%.
Take `CCN(CC)CCOc1ccc(NC(=S)Nc2ccc(OCC(C)C)cc2)cc1`: the growth inhibition is 42%.
Regarding `CCCCCCCCCCNC(=O)CBr`, the growth inhibition is -3%.
Regarding `CN(C)c1ccc(N=Nc2ccc(/C=C3\CCOC3=O)cc2)cc1`, the growth inhibition is -6%.
For the compound `CCc1cccc(CC)c1NC(=O)C1=C(C)NC(C)=C(C(=O)Nc2c(CC)cccc2CC)C1c1ccc2c(c1)OCO2`, the growth inhibition is 45%.
`Nc1cc2[nH]c(=O)c3cc(Cl)ccc3c2cc1Cl`: the growth inhibition is 26%.
For `COc1ccc(OC(C)=O)c2c1CCC=CC2=O`, the growth inhibition was 18%.
For the compound `COc1ccc(-c2n[nH]c(C(F)(F)F)c2N=NN(C)C)cc1OC`, the growth inhibition is 99% (active).
Turning to `CCC(=NCCCCCCN=C(CC)c1cc(C)cc([N+](=O)[O-])c1O)c1cc(C)cc([N+](=O)[O-])c1O.[Fe]`, the growth inhibition is 11%.
Take `COc1ccc(CN2CCCN(Cc3ccc(OC)cc3)C2Cc2cc(Cl)ccc2OC)cc1`: the growth inhibition is -44%.
Consider `Cc1cc(Cc2ccc(Cl)cc2)ccc1O`, for which the growth inhibition is 2%.
In the case of `CNCCN[C@@H]1c2cc3c(cc2[C@@H](c2cc(OC)c(O)c(OC)c2)[C@H]2C(=O)OC[C@@H]21)OCO3`, the growth inhibition is -24%.
Take `Cc1cc(NC(=S)SC(C)C)ccc1Br`: the growth inhibition is 2%.
With `CC1CC2(C)ON=C(c3ccccc3)N2c2ccccc2S1` (stereo not given), the growth inhibition was -24%.
For the compound `O=C(Cc1ccccc1)OC(C(=O)c1ccccc1)c1ccccc1` (stereo not given), the growth inhibition is 3%.
Regarding `Nc1ccc2ccccc2c1N=Nc1ccccc1`, the growth inhibition was 3%.
Regarding `Clc1ccc(C(c2ccc(Cl)cc2)c2cncnc2)cc1`, the growth inhibition is 15%.
In the case of `OC(C(=Nc1ccccc1)c1ccccc1)c1ccccc1` (stereo not given), the growth inhibition is 1%.
